Over roughly 33,000 sequences, “E-score (-0.5 to 0.5)” has its median near -0.012; the highest 2% begin near 0.27. This excerpt belongs to a sample that is enriched for the highest values.

86 sequences from the supplement of paper PMC3334620 can be followed below.

The target of this assay is T1, Vhr1 (UniProt P40522).
T1 sequence: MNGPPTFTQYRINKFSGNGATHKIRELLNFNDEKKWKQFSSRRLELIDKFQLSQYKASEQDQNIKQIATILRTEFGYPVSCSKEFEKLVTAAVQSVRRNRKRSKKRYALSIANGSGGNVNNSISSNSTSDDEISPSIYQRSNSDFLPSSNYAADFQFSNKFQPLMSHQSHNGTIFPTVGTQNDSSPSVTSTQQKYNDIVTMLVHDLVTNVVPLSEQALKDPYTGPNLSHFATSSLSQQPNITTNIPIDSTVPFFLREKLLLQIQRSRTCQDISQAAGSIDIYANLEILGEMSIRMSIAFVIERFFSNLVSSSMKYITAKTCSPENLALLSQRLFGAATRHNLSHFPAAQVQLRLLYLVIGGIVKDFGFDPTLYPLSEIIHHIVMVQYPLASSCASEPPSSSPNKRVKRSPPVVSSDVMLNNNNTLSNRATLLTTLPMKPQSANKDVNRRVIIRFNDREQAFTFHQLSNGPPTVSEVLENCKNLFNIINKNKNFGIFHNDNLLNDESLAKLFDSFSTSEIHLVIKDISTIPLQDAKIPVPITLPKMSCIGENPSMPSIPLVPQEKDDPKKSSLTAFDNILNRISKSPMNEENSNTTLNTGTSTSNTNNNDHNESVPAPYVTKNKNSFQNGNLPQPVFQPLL
Put plainly: PBM E-score (8-mer binding enrichment) (E-score (-0.5 to 0.5)); higher = stronger / more preferred TF binding. Particulars: protein concentration: 200 nM; construct: GST-full length. How it is done: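 Universal 'all 10-mer' protein binding microarrays (Agilent AMADID 015681) probed with GST-tagged S. cerevisiae TFs (full-length or DBD) made by in vitro transcription/translation (PURExpress), about 100-200 nM. Bound TF was detected with fluorescent anti-GST. Each ungapped 8-mer (which stands for itself and its reverse complement) is scored by the PBM enrichment score (E-score), a modified Wilcoxon-Mann-Whitney statistic from -0.5 to +0.5, computed with the Universal PBM Analysis Suite. Scale: above 0.35 generally sequence-specific binding.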
AGGAGTCG: the “PBM E-score” value came out at 0.339.
For the sequence ATGAGCCA, the “PBM E-score” value turned out to be 0.271.
As for ACAAGTCA, the “PBM E-score” value was 0.174.
Regarding GCTGACTA, the “PBM E-score” value stood at 0.324.
For AGAATCAA the value was 0.0929; for ATTATTGA, 0.036.
For GCTTAGTA the value was -0.171; for TCACACCA, 0.17.
For ATTCACTG the value was -0.0337; for CACCATGA, 0.143; for ATCATGGC, 0.143.
For the sequence ATCTCATC, the “PBM E-score” value came out at 0.0646.
As to CACCGCCA, the “PBM E-score” value was 0.242.
As to ATATACTA, the “PBM E-score” value came out at 0.257.
On to AATACCTC, for which the “PBM E-score” value is 0.0406.
To CACATGAA belongs 0.0563; to AGAATCAT, 0.323; to CAAGGGCA, -0.168.
For CGTGATCC the value was -0.0765.
For AGTCAGTA the value was 0.323; for AAAATAAT, 0.0747.
Regarding ATGAGTTG, the “PBM E-score” value came to 0.173.
To CCTGATGC belongs -0.0265; to ACTGATTC, 0.283.
Consider GGTGGGAA, for which the “PBM E-score” value is 0.04.
CGCGATTA: the “PBM E-score” value was 0.162.
For the sequence CTACTTCC, the “PBM E-score” value is -0.0528.
On to CGTTGCGA, for which the “PBM E-score” value is 0.0286.
For CCATCCTC the value was 0.0474.
To ACCCTCCT belongs -0.116; to CCCCCAGC, -0.15.
For AGGAGACG, the “PBM E-score” value was -0.176.
For TAGTCGCA the value was 0.309.
For the sequence AGGACTGA, the “PBM E-score” value was -0.143.
Take CCCCGCTA: the “PBM E-score” value was -0.0924.
To GGTTTCTA belongs -0.122; to GCAATCAC, 0.159.
To GGGATTCA belongs 0.134; to ATCATGAC, 0.335; to GGGAATAA, -0.0372.
With GAAAGTCC, the “PBM E-score” value is -0.317.
Regarding GCGGCCAC, the “PBM E-score” value is 0.0847.
With ACCTGCCC, the “PBM E-score” value worked out at 0.0405.
To ATCCTACC belongs 0.0595; to AATCAACA, 0.303; to CTAGAAAC, -0.252.
For AATGCTCA the value was 0.021; for ATCATGGG, 0.272; for AAAATCTT, -0.316.
As for CCCGCGGG, the “PBM E-score” value is 0.102.
Consider AAGAGTCA, for which the “PBM E-score” value amounted to 0.422.
As for CAACCGCA, the “PBM E-score” value is 0.0762.
Take ACTCATCT: the “PBM E-score” value was 0.199.
To AGTAAATC belongs 0.0723; to ACTGATTG, -0.00926.
On to CATAGTCA, for which the “PBM E-score” value was 0.37.
CCCGGACG: the “PBM E-score” value worked out at -0.133.
In the case of CCAATCAG, the “PBM E-score” value was -0.0885.
To ACAATCAT belongs 0.231; to GCAAGTAC, -0.109.
CAACTCAC: the “PBM E-score” value worked out at 0.263.
Regarding CCGGTCCG, the “PBM E-score” value amounted to 0.112.
Take ACCGTTCA: the “PBM E-score” value was -0.0238.
To CAAATTGA belongs -0.124.
To AGGGGGCA belongs -0.151; to CCTGACTC, 0.479.
For the sequence GTGCGAAC, the “PBM E-score” value is -0.037.
For CTAAGAAA the value was -0.112; for GGCGCTAC, -0.192; for GTTTGTGA, -0.0971.
For CAAGGCAC, the “PBM E-score” value was -0.0306.
Regarding ATAGTCTG, the “PBM E-score” value is -0.0734.
For GCTGAGCA the value was 0.149; for AGATCTTA, -0.0915.
In the case of GCCCCTCC, the “PBM E-score” value amounted to 0.331.
Take CACTCATA: the “PBM E-score” value stood at 0.179.
To ACTCGCTC belongs 0.282.
In the case of TACCAACA, the “PBM E-score” value was 0.145.
To CAGAGTCG belongs 0.328; to ATGATTCC, 0.445.
Turning to CCGTCACA, the “PBM E-score” value was -0.0936.
For CACTACTC the value was 0.205; for GCCTGCGA, -0.00738; for TGACTAAA, 0.326.
For ACGGTAAT the value was -0.0641; for GTTCATGA, 0.142.
